Test results reported in ChEMBL document CHEMBL3988442, “University of Dundee, Small-Polar-MMV Screening Library” (2021).
In all, about 48,000 compounds went through this assay and about 13,000 (27%) showed an effect of 50% or more. The list shows a part of the results.

These molecules were tested on Wolbachia pipientis (assay: Anti-Wolbachia Cell-Based Screen). Conditions: 5 µM.
Type: functional
Parameters: scale not given: in the data most compounds retested in dose-response had high values

Compound | Percent Effect [%]
Cn1cc(C(=O)N2CCOc3cc(F)ccc32)ccc1=O | -3.875
CN1C[C@H](O)[C@]2(CCN(Cc3ccc(F)c(F)c3)C2)S1(=O)=O | 108.2
COc1cc(CNc2cnn(CC(F)F)c2)ccc1O | 77.84
COCCN1C(=O)[C@H]2CC[C@@H]1CN(C(=O)COc1ccc(F)c(Cl)c1)C2 | 1.148
O=C(NCc1nn(-c2ccccc2)c2c1CCC2)NC1CC1 | -2.781
COc1ccc(-c2nc3c([nH]2)CCNC3)c(OC)c1OC | -10.21
Cc1cccc(C(=O)N2CCCC2)c1NCC(=O)NC(C)(C#N)C1CC1 (stereo unspecified) | 5.415
c1ncn(CC2CCCN(Cc3noc(C4CC4)n3)C2)n1 (stereo unspecified) | 115
CN(C(=O)c1cccnc1OCC(F)F)c1ccc2c(c1)CCO2 | -7.463
Cc1ccc(CN2CCN(c3cc(NCCO)ncn3)CC2CCO)o1 (stereo unspecified) | -3.553
CS(=O)(=O)NC1CCCN(C(=O)NCc2ccoc2)C1 (stereo unspecified) | 92.13
CCN1CCN(C)C(=O)C12CCN(Cc1ccsc1)CC2.O=C(O)C(F)(F)F | -27.74
Cc1noc([C@@]23CCO[C@@H]2CCN(C(=O)c2sccc2C)C3)n1 | -13.91
CC(C)Nc1ccc(-c2ccnc3c2ccn3C)nn1 | -2.658
c1ccc(-c2noc3c2CN(CC2CC2)CC3)cc1 | 5.665
Cc1cc(N2CCOC(C)(C(=O)N(C)C)C2)ncn1 (stereo unspecified) | 147.4
CCN1CCN(c2nc(C(C)C)nc3c(C)nn(CC)c23)CC1 | -2.933
CCNC(=O)c1cnc(Cc2ccc(F)cc2)s1 | -2.208
CCc1ncc2c(n1)CN(C(=O)c1c(C)[nH]c3c1C(=O)CCC3)C2 | 17.5
CC(C)CNC(=O)N1CCC2(CC1)OC(C(N)=O)Cn1ccnc12.O=C(O)C(F)(F)F (stereo unspecified) | 99.99
CC(C)(C)C(=O)N1CC[C@@H]2[C@H](CC1)N(S(C)(=O)=O)CCS2(=O)=O | 98.9
CNC(=O)[C@@H]1C[C@@H](NC(=O)c2cn(C)nc2C)CN1Cc1sccc1C | 22.01
COc1ccc(CN2C[C@@H](OCc3csc(C)n3)[C@H]3COC[C@H]32)cc1.O=C(O)C(F)(F)F | -4.618
CN(C)c1ccc(-c2ccnc3c2ccn3C)nn1 | -43.13
Cc1noc(C)c1CN(C)Cc1nc(N)c2ccccc2n1 | -15.35
CC(C)c1ncc2c(n1)CN(Cc1nc(-c3ccoc3)no1)CC2 | -5.396

Compound | Percent Effect [%]
CN(C)CCO[C@H]1CN(CC2CC2)[C@@H]2CCCO[C@H]12.O=C(O)C(F)(F)F.O=C(O)C(F)(F)F | 109
CNC(=O)CN1CCC(c2nn(C)c(=O)n2-c2ccccc2)CC1 | 1.276
COc1ccccc1CN(Cc1cccc(C)c1)C(=O)[C@@H](N)CC(=O)O | 3.134
CS(=O)(=O)NC[C@]12COC[C@H]1CN(C(=O)c1cnccn1)C2 | -1.744
CCn1cc2c(n1)CN(Cc1ccc(C)o1)CC2COCC1CC1.O=C(O)C(F)(F)F (stereo unspecified) | 26.1
Cn1cc(CN2CCC[C@]3(C[C@@H](Oc4ncccc4F)CO3)C2)cn1.O=C(O)C(F)(F)F.O=C(O)C(F)(F)F | 104.4
c1ccc2sc(N3CCCC4(CCOC4)C3)nc2c1 (stereo unspecified) | -24.88
CCN(C(=O)NCc1cccnc1N(C)C)C(C)c1cccnc1 (stereo unspecified) | -18.28
NC(=O)c1ccc(N2CCCCC2)c(NC(=O)c2cc(Br)ccc2Cl)c1 | 10.69
CCn1cc(CN2CCc3nc(N4CCOCC4)nc(O)c3CC2)cn1 | -4.464
Cc1ccc(-c2nc(CN3CCC(C(=O)N(C)C)CC3)cs2)o1 | 9.027
O=C1CC(c2ccccc2F)c2c(n3ccsc3nc2=O)N1 (stereo unspecified) | 13.25
CCc1nc(C2CCCN2Cc2nc(Cc3ccccc3)no2)no1 (stereo unspecified) | -2.634
Cc1ncsc1CCN(C)C(=O)CN1CC2(CCNCC2)OC1=O | -5.863
Cc1ncsc1C(=O)N1CC[C@@H]2[C@@H](CC1)OCCN2c1cccnc1 | -15.36
CCc1n[nH]c(C2CN(C(=O)c3cnns3)CCO2)n1 (stereo unspecified) | -10.08
FC(F)(F)c1ccc2[nH]c([C@H]3CCNC3)nc2c1 | -0.9457
CCS(=O)(=O)N1CCC(Nc2c(F)cc(C#N)cc2F)CC1 | 12.27
COCCNC(=O)[C@H]1C[C@@H]2CCN(CCc3ccccc3)C[C@@H]2O1.O=C(O)C(F)(F)F | -51.54
O=C(O)C(c1ccc2c(c1)OCCO2)N1CCCCCC1 (stereo unspecified) | -0.2284
COc1ncc(-c2nccn2-c2ccccc2CN2CCOCC2)cn1 | 4.794
Cc1ccc2c(c1)C1(CCN(S(C)(=O)=O)CC1)CN2C(=O)N(C)C | 0.4399
CC(=O)N1N=C(c2ccccc2)OC1C(=O)NCC(=O)OC(C)(C)C (stereo unspecified) | 126.7
CCc1nc(NCCCn2cccn2)c2c(n1)c(C)nn2C | 10.76
CC(C)C(=O)NCC(=O)NCC1CCN(c2cnn(C)c(=O)c2)CC1 | -2.577
COc1ccc(CN2CCC3(CC2)CN(c2ccccn2)CCO3)cc1.O=C(O)C(F)(F)F.O=C(O)C(F)(F)F | -0.9926

Compound | Percent Effect [%]
COc1ccc(C(=O)N2CCCC3(CCCC(=O)N3C)C2)cc1 (stereo unspecified) | 91.19
Cc1ccc(N2CCN(C(=O)[C@@H]3CCC(=O)N3)CC2=O)cc1 | 107.8
Cn1nc(C(=O)N2CCCC(n3cncn3)C2)ccc1=O (stereo unspecified) | -5.25
CNC(=O)[C@H]1C[C@@H]2CN(C(=O)c3cccnc3)C[C@@H]2N1S(C)(=O)=O.O=C(O)C(F)(F)F | 86.97
COC(=O)CCCC(=O)N1CCCCC1c1ccc(F)cc1 (stereo unspecified) | -3.374
O=C(O)C(F)(F)F.O=C(O)C(F)(F)F.O=C(O)c1c(-c2cncnc2)ncc2c1CCN(Cc1ccco1)C2 | 112.5
COc1cccc(N2CCC(CNc3cc(C)nc4ncnn34)C2)c1 (stereo unspecified) | -5.133
Fc1cnc(N2CCCn3cnc(COc4cccnc4)c3C2)nc1.O=C(O)C(F)(F)F | 88.73
CC(C)(CNc1cc(F)ccc1F)S(C)(=O)=O | -17.31
COCc1ccc(C(=O)N2CCN(CCS(C)(=O)=O)CC2)cc1 | 1.51
CCC(CO)N(Cc1ccccn1)C(=O)c1ccc(CSC)o1 (stereo unspecified) | 18.24
CN(CC1CCN(CCO)CC1)CC(O)c1ccc(F)cc1 (stereo unspecified) | 8.04
Cc1cnc(CN(C)CC2CCCN2c2cccnn2)cn1 (stereo unspecified) | -5.64
Cl.Cl.O=C(NCc1cncc2c1CCN(C1CCOCC1)C2)c1ccno1 | 114.6
COc1ccccc1C1CCN(c2ccc3cc[nH]c3n2)CC1 | 26.71
CCC(=O)N1Cc2nnc(C3CCOCC3)n2C(Cc2c[nH]cn2)C1 (stereo unspecified) | -1.737
CCc1noc(C)c1C(=O)N1CCCN(Cc2csc(C)n2)CC1 | 18.09
CC(C)CN(Cc1ccccn1)Cc1ccccc1C(=O)O | -7.566
Cc1cc(C[C@@H]2COC[C@@H]2NC(=O)CN2CCCCCC2)on1 | 40.3
O=C(NCC1CC1)[C@@H]1C[C@@H]2CCN(Cc3ccoc3)C[C@@H]2O1 | 93.16
CCC[C@H]1CN(c2nccc(OC)n2)C[C@@H]1NS(=O)(=O)N(C)C | 12.34
Cc1cc(CN2CCN(CC(=O)NC3(C#N)CCCCC3)CC2)on1 | 3.175
CCc1nc(CN(C)c2nccc(N3CCCC(O)C3)n2)no1 (stereo unspecified) | 114.5
COCc1cccc(NC(C)C(=O)N(C)Cc2cccc(F)c2)c1 (stereo unspecified) | -0.4154
O=C(NC1CCN(c2ncccn2)CC1)c1cc2c([nH]c1=O)CCC2 | 7.428
O=C(c1ccc(O)c(Cl)c1)N1C[C@@H](CN2CCCCCC2)[C@@H](CO)C1 | -0.5835

Compound | Percent Effect [%]
O=C(NC[C@H]1OC[C@@H](NCc2ccccn2)[C@@H]1O)c1ccncc1 | -10.69
CN1C[C@@H](N)C[C@H]1C(=O)N1CCC(Cc2ccc(F)cc2)CC1 | 81.94
CN(CCc1ccccc1)Cc1nc(-c2cnccn2)no1 | -27.95
CN(C)c1nc2c(c(N3CCC(O)CC3)n1)CN(CC(C)(C)C)CC2 | 3.405
Cn1nc(COc2cccnc2)c2c1CCN(CC1CC1)C2.O=C(O)C(F)(F)F.O=C(O)C(F)(F)F | 110.2281
O=C(c1ccnnc1)N1CCc2onc(CN3CCCC3)c2C1 | -11.85
CCC(CC)C(CNC(=O)Nc1ccc(OC)cc1)N1CCOCC1 (stereo unspecified) | 4.336
CC(C)c1noc(CN(C)C(=O)c2ncn[nH]2)n1 | 4.654
Cc1nc(-c2ccccc2)n(CC(=O)NC(C2CC2)C2CC2)n1 | -13.82
CC(C)c1nc(CN(C)C2CCN(Cc3nc(C4CC4)no3)C2)no1 (stereo unspecified) | -21.22
CN(C)CCN1CCO[C@H]2CN(C(=O)c3ccsc3)C[C@H]21.O=C(O)C(F)(F)F.O=C(O)C(F)(F)F | 117.2
O=C(CCO)N1CC2(CCN(c3ccccc3)C2)C1 | 3.033
Cc1cc2cc(Nc3c(C#N)c(=O)n(C)c(=O)n3C)ccc2[nH]1 | 4.966
COc1ccc(OC)c(Sc2ncccc2C(=O)NCC2CC2)c1 | 167.1
CCC(NCc1ccccc1C)c1ccccc1OCC(=O)NC (stereo unspecified) | -1.01
CCCS(=O)(=O)N1CCN(c2cc(-n3nc(C)cc3C)nc(C)n2)CC1 | 56.72
Cc1ccsc1CNC(=O)NC(C)c1ccc2c(c1)CCC(=O)N2 (stereo unspecified) | 96.96
CCc1noc(CNC2CCCN(Cc3noc(C4CC4)n3)C2)n1 (stereo unspecified) | 122.3
Cc1nc2c(c(C)c1CC(=O)Nc1ccc(Cl)cc1)c(=O)[nH]n2C | -4.982
c1ccc(-c2noc(CNC3CCc4ncnn4C3)n2)nc1 (stereo unspecified) | 0.9775
Cc1ccccc1COCCOCn1c(C)cc(=O)[nH]c1=O | 116.8
Cc1ccc(S(=O)(=O)NC[C@H]2OC[C@@H](NCc3ccccn3)[C@@H]2O)cc1 | 0.9418
CCCSCC(=O)Nc1ncn(CC(=O)NCc2ccccc2)n1 | 0.11
